Bioassay records as filed in PubChem BioAssay.
In the library only some 0.82% were active in any assay of this set; here they are far more common.
cardiac RTF act – cardiac RTF calcium sensitization; P19429+P45379; IANBD-labeled TnC RTF fluorescence at EC20 calcium; 0% EC20 calcium, 100% full calcium; activation, % at 7.2 µM; 340,000 compounds, 0.24% hits; AID 493008;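 active means activation above the mean over all tested compounds plus 3 SD, cut at about 30% in these data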;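 further: rise in fluorescence read as greater calcium sensitivity of cardiac thin filaments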
Keap1-Nrf2 PPI – disrupts human Keap1 binding to Nrf2 peptide. Q14145. Keap1 Kelch-Nrf2 peptide fluorescence polarization, 1536-well. inhibition, % at 9.4 µM. 340,000 compounds, 0.15% hits; in the data active means inhibition above about 12%;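 further: human Keap1 Kelch domain with fluorescein labeled Nrf2 9mer peptide probe; 0% = neutral control wells and 100% = peptide positive control; higher means more block of Keap1 binding to Nrf2 peptide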
Cardiac RTF inh – cardiac RTF calcium desensitization | P19429+P45379 | inhibition, % at 7.15 µM | IANBD-labeled cardiac RTF, Ca2+ fluorescence | AID 493244 | 340,000 compounds, 0.12% hits;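 active means inhibition above the mean inhibition of all tested compounds plus 3 SD, cut at about 17% in these data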;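 further: assay run at fixed EC70 calcium of 1.6 mM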
C-LANA FP – blocks KSHV LANA C-terminal domain binding to DNA; MBP-C-LANA/FAM-LBS DNA binding, fluorescence polarization; inhibition, % at 9 µM; AID 504423; 340,000 compounds, 0.078% hits;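 active means highest replicate inhibition at or above 60% at 9 µM, even if other replicates fall short; inactive means all replicates below 60% inhibition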;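 further: 0% = neutral control wells and 100% = 4 µM acridine orange control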
eLon inh – E. coli protease La inhibition; P0A9M0; purified E. coli Lon protease, fluorescence polarization; inhibition, % at 7.94 µM; 360,000 compounds, 0.42% hits; AID 602123; in the data active means inhibition above about 13%, passing the limit was not always enough;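 further: 0% = enzyme with probe and DMSO and 100% = no enzyme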
Target sequence (P0A9M0 whole entry, looked up): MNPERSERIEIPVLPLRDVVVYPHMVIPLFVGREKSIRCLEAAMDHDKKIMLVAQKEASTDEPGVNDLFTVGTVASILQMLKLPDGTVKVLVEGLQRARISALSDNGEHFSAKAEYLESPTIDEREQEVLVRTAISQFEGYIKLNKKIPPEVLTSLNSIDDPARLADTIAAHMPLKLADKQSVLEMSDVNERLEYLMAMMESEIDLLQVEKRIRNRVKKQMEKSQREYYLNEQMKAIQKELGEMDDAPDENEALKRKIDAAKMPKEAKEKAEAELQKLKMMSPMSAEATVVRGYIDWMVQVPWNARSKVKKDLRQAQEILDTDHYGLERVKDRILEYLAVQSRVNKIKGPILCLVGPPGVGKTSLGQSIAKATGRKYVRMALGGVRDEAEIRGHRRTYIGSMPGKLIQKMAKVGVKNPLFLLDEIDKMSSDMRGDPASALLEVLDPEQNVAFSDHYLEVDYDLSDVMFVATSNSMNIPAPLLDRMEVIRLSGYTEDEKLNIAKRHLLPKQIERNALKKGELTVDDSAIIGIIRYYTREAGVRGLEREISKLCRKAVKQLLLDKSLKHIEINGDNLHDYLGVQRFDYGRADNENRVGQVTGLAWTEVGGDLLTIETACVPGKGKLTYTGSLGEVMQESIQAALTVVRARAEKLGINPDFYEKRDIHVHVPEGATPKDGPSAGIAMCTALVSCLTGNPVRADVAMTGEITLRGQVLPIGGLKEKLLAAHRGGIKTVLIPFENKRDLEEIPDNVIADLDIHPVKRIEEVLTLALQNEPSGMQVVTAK
E coli Lon conf – confirmation of E. coli Lon protease inhibitors. shares compounds with eLon inh. purified E. coli Lon, fluorescence polarization. inhibition, % at 7.94 µM. 1,400 compounds, 31% hits; in the data active means inhibition above about 16%;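 further: 0% = enzyme with probe and DMSO and 100% = no enzyme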
* marks the source's active call; other numbers are inactive results.

Results for C=C(C)c1cccc(C(C)(C)NC(=O)Nc2ccc(OC)nc2)c1 ?
cardiac RTF act: 4; Keap1-Nrf2 PPI: -2; Cardiac RTF inh: -13; C-LANA FP: 4; eLon inh: 46*; E coli Lon conf: 18*

How did CN1C(=O)/C(=C/c2coc3ccc(O)cc3c2=O)SC1=S do in these assays?
cardiac RTF act: 0; Keap1-Nrf2 PPI: -4; Cardiac RTF inh: -11; C-LANA FP: -1; eLon inh: -31

What do the screens show for `Nc1nc(NCCO)nc(NC2CCCCC2)c1[N+](=O)[O-]`?
cardiac RTF act: -3; Keap1-Nrf2 PPI: 4; Cardiac RTF inh: 1; C-LANA FP: 0; eLon inh: 43*; E coli Lon conf: -6

Results for CCOC(=O)c1ccc(NC(=S)N(CCCN2CCN(C)CC2)Cc2cccs2)cc1 ?
cardiac RTF act: -1; Keap1-Nrf2 PPI: 1; Cardiac RTF inh: -5; C-LANA FP: -4; eLon inh: -5

What do the screens show for `COc1ccc(C2CC(=O)C(C=NCCCO)=C(O)C2)cc1` (stereo not given)?
cardiac RTF act: 8; Keap1-Nrf2 PPI: 5; Cardiac RTF inh: -11; C-LANA FP: 9; eLon inh: 44*; E coli Lon conf: 42*

How did O=C1c2ccccc2C(=O)N1SC1CCCCC1 do in these assays?
cardiac RTF act: 4; Keap1-Nrf2 PPI: -30; Cardiac RTF inh: 2; C-LANA FP: 3; eLon inh: 19*; E coli Lon conf: -65

How did O=C(O)C1Nc2c(Cl)cc(Cl)c(Cl)c2C2C=CCC12 (stereo not given) do in these assays?
cardiac RTF act: -3; Keap1-Nrf2 PPI: -1; Cardiac RTF inh: 2; C-LANA FP: 1; eLon inh: -13

How did Nc1nc(Nc2cccc(Cl)c2)n[nH]1 do in these assays?
Keap1-Nrf2 PPI: -5; C-LANA FP: 1; eLon inh: 5

How did N#Cc1c(N)sc(=S)c2c1CCCC2 do in these assays?
cardiac RTF act: 7; Keap1-Nrf2 PPI: 0; Cardiac RTF inh: -8; C-LANA FP: 5; eLon inh: 16*; E coli Lon conf: 13

How did CC(C)(C)OC(=O)NC(Cc1ccccc1)C(=O)N1CCC(C(=O)NCC(=O)Nc2ccc(F)cc2)CC1 (stereo not given) do in these assays?
cardiac RTF act: 1; Keap1-Nrf2 PPI: 2; Cardiac RTF inh: -14; C-LANA FP: 13; eLon inh: 22*; E coli Lon conf: 43*

How did O=C(CN(Cc1ccco1)S(=O)(=O)c1cccs1)Nc1ccccc1C(F)(F)F do in these assays?
cardiac RTF act: -3; Keap1-Nrf2 PPI: -7; Cardiac RTF inh: 3; C-LANA FP: 1; eLon inh: 17*; E coli Lon conf: -1

What do the screens show for `CCCc1nc2nc(C)c(NS(=O)(=O)c3ccc(CC(C)C)cc3)c(=O)n2[nH]1`?
cardiac RTF act: -2; Keap1-Nrf2 PPI: -4; Cardiac RTF inh: 8; C-LANA FP: 2; eLon inh: 0

How did O=C(CSc1nnc(-c2ccccc2O)o1)N1CCCCC1 do in these assays?
cardiac RTF act: 2; Keap1-Nrf2 PPI: -4; Cardiac RTF inh: -5; C-LANA FP: 0; eLon inh: 3

Results for COc1ccc(NC(=O)C[C@H]2C(=O)N(C3CCCCC3)C[C@@H]2CSC)cc1 ?
eLon inh: -7

What do the screens show for `O=C(CN1C(=O)NC2(CCCC2)C1=O)Nc1cccc(C(F)(F)F)c1`?
cardiac RTF act: 0; Keap1-Nrf2 PPI: -3; Cardiac RTF inh: -16; C-LANA FP: 1; eLon inh: -5

What do the screens show for `O=C(COC(=O)c1ccc(NS(=O)(=O)c2cccs2)cc1)Nc1nc2c(F)c(F)c(F)cc2s1`?
cardiac RTF act: 1; Keap1-Nrf2 PPI: -4; Cardiac RTF inh: -1; C-LANA FP: 1; eLon inh: 21*; E coli Lon conf: -25

Results for N=C1/C(=C/c2coc3ccccc3c2=O)C(=O)N=C2SC(c3ccco3)=NN12 ?
eLon inh: -326

How did CC(C)N(C)S(=O)(=O)c1ccc(NC(=O)C2=COCCO2)cc1 do in these assays?
cardiac RTF act: 0; Keap1-Nrf2 PPI: -7; Cardiac RTF inh: 1; C-LANA FP: 0; eLon inh: -3
